# Compound activity: PubChem BioAssay, Johns Hopkins Ion Channel Center
# KCNQ2 inh: rat KCNQ2 potassium channel inhibitors, primary screen, cell-based, CHO-K1, FluxOR thallium flux, B-score; Potassium voltage-gated channel subfamily KQT member 2 (Rattus norvegicus), O88943; 20 min; stronger effect = lower value; B-score at 10 µM; actives 1.1% (n = 310,000); AID 2156, 2009;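 active means fluorescence ratio B-score at most minus 3 library SDs, with starting brightness B-score within 2 library SDs, cut at about -5.5 in these data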
# KCNQ2 enhance: potentiators of rat KCNQ2 potassium channel | Potassium voltage-gated channel subfamily KQT member 2 (Rattus norvegicus), O88943 | B-score at 10 µM | actives 0.54% (n = 310,000) | CHO-K1 KCNQ2, FluxOR thallium flux fluorescence; stronger effect = higher value;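 active means fluorescence ratio B-score at least 3 SD of library B-scores, with initial fluorescence B-score within 3 of them, cut at about 5.3 in these data; same plate scores as AID 2156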;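 further: B-score of peak minus minimum over baseline fluorescence ratio after K+ and Tl+ stimulus; positive B-score means potentiation of KCNQ2 with more thallium influx and brighter signal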
# Kir21 confirm: mouse Kir2.1 channel blockers, retest, confirmation, cell-based, FluxOR thallium flux, duplicate. shares compounds with KCNQ2 enhance. Kir2.1-expressing cells, FluxOR thallium flux fluorescence; stronger effect = lower value. Tl flux remaining, % of negative control (stronger effect = lower value), % at 10 µM. actives 41% (n = 2,300);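 active means Primary-screen hit whose thallium flux fell at least 3 control SD below untreated wells in both duplicates, with normal baseline fluorescence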;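 further: 0% = blank wells without stimulus and 100% = stimulated no-compound controls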
# HEK293 ctr: counter-screen for Kir2.1 inhibitors: effect in parental HEK293 cells; FluxOR signal as % of negative control (100 = no effect), % at 10 µM; actives 19% (n = 2,300); AID 2105; FluxOR thallium flux fluorescence; 0% = unstimulated blank wells; shares compounds with KCNQ2 enhance;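 active means dye signal at least 3 control SD above or below untreated wells in both duplicates, raw fluorescence within 3, either direction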;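 further: percent is based on the flux ratio of peak minus minimum fluorescence over baseline F0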
# CHO-K1 Tl ctr: nonspecific thallium flux increase in parental CHO-K1, confirmation, counter-screen for KCNQ2 potentiator project, cell-based, FluxOR thallium flux, duplicate; shares compounds with KCNQ2 enhance; parental CHO-K1 cells, FluxOR thallium flux fluorescence; zero = vehicle mean+3SD, 100% = vehicle-minus-blank window; activity increase over 3SD of controls, % at 10 µM; actives 43% (n = 1,200);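 active means signal rise of at least 3 SD above the untreated control mean, in both duplicate wells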;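 further: counter screen of KCNQ2 potentiator hits so any rise reflects channel-independent effects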
# KCNQ1 pot spec: human KCNQ1 channel potentiation off-target, confirmation, selectivity assay for KCNQ2 potentiator project, cell-based, CHO, FluxOR thallium flux. shares compounds with KCNQ2 enhance. CHO KCNQ1 stable, FluxOR thallium flux fluorescence; beyond 3SD, as % of vehicle-control signal. activation over 3SD threshold, % at 10 µM. actives 28% (n = 1,200). AID 2283, 2010;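 active means fluorescence ratio rise of at least 3 SD of vehicle wells above their mean, in both replicate wells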;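 further: 0% = vehicle mean plus 3 SD and 100% = vehicle minus unstimulated blank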
# Target sequence (P51787 whole entry, looked up): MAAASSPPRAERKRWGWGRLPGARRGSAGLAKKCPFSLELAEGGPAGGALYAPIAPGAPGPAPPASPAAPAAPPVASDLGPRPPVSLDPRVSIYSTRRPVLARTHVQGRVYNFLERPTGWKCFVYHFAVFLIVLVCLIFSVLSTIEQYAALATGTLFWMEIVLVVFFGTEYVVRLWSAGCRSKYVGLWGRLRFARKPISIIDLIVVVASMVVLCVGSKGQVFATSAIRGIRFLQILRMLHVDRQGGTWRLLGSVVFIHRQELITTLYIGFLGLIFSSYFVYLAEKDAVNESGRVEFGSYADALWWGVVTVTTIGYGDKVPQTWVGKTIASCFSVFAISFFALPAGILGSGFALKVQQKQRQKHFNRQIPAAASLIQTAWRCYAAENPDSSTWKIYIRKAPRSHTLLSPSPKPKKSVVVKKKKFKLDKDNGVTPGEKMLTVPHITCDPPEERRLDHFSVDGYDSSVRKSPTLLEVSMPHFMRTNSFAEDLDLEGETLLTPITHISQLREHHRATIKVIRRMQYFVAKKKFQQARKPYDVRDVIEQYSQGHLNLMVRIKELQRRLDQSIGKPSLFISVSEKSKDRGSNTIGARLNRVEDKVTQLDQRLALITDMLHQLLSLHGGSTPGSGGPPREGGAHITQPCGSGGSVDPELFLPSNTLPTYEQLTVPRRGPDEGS
# KCNQ2 pot conf: rat KCNQ2 channel potentiators, confirmation, cell-based, CHO, FluxOR thallium flux, duplicate. AID 2287, 2010. shares compounds with KCNQ2 enhance. actives 68% (n = 1,200). potentiation, less the hit threshold, % at 10 µM. CHO-KCNQ2 cells, FluxOR thallium flux fluorescence;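 active means fluorescence ratio rising 3 SD or more over the vehicle control mean in both replicates, plus primary screen hit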;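 further: peak minus minimum thallium fluorescence divided by baseline after K/Tl stimulus; 0% = vehicle mean plus 3 SD and 100% = vehicle minus unstimulated blank difference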
# Kir21 spec: mouse Kir2.1 channel activation off-target, confirmation, selectivity assay for KCNQ2 potentiator project, cell-based, HEK293, FluxOR thallium flux. activity over 3SD threshold, % at 10 µM. HEK293 Kir2.1, FluxOR thallium flux fluorescence. AID 2345, 2010. shares compounds with KCNQ2 enhance. actives 2% (n = 1,200);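 active means fluorescence ratio rise of at least 3 SD above the vehicle-control mean, seen in both replicates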;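 further: 0% = vehicle mean plus 3 SD and 100% = vehicle minus no-stimulus blank window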
# KCNQ2 W236L pot: potentiators of retigabine-insensitive KCNQ2 W236L, mechanism study for KCNQ2 potentiator project, cell-based, rat KCNQ2 W236L, CHO, automated patch clamp. current increase over 3SD of negative controls (%), stronger effect = higher value, % at 25 µM. AID 2558, 2010. shares compounds with KCNQ2 enhance. actives 10% (n = 940). automated patch clamp current;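 active means current increase at least 3 SD of the untreated controls above them in both duplicate recordings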
# The depositor's hits bear a star; i = inactive; . = no result given. This is a sample that favours compounds with a hit; in the whole collection about 1.6% have one here.
SMILES,KCNQ2 inh,KCNQ2 enhance,Kir21 confirm,HEK293 ctr,others
Cc1ccc(CNc2nc3ccccc3n2C)cc1,i,.,36%*,i,
CCCCCCSC1=C(C#N)C(c2ccc(C)o2)CC(=O)N1 (centres undefined),i,.,60%*,i,
O=C(C[n+]1ccccn1)c1ccccc1,i,.,.,.,
COc1ccc(CN(C)CC(O)COC(c2ccccc2)c2ccccc2)c(OC)c1OC (centres undefined),i,.,54%*,i,
O=[N+]([O-])c1cc(C(F)(F)F)ccc1Sc1nccn1Cc1ccccc1,i,.,58%*,i,
COc1ccc(CNCC(O)COc2ccc(C(C)(C)c3ccccc3)cc2)cc1 (centres undefined),i,.,41%*,65%*,
COc1cccc(N=Nc2c(N)[nH]n3c(=O)cc(-c4ccccc4)nc23)c1,i,5.9*,i,i,CHO-K1 Tl ctr=-7;KCNQ1 pot spec=-19;KCNQ2 pot conf=-9;Kir21 spec=-24
CCOc1ccc(NC(=O)CCNC(=O)C2CCN(S(=O)(=O)c3ccccc3)CC2)cc1,i,.,.,.,
COc1ccccc1N1CCN(S(=O)(=O)c2cc(Br)cnc2N)CC1,i,.,.,.,
COc1ccc(Br)cc1CN(C)CC(O)COc1ccc(Br)cc1 (centres undefined),-6.3*,-6.3,70%*,i,
O=C(O)/C(CC(=O)c1ccc(Cl)cc1)=N/Nc1ccc([N+](=O)[O-])cc1[N+](=O)[O-],i,7.7*,i,i,CHO-K1 Tl ctr=-9;KCNQ1 pot spec=-8;KCNQ2 pot conf=32*;Kir21 spec=-50;KCNQ2 W236L pot=i
C=CCN1C(=O)C(CC(=O)NCC)SC1=Nc1ccccc1OC (centres undefined),i,0.45,.,.,
O=C(NC(=S)N1CCc2ccccc21)C1CCC1,i,0.25,.,.,
COc1ccccc1C(=O)Nc1ccncc1,i,.,.,.,
COc1ccc(CNC/C=C/c2ccccc2)cc1,i,0.18,18%*,i,
CCCn1nc(NC(=O)CC(C)C)c2cc3cccc(C)c3nc21,i,5.3*,i,i,CHO-K1 Tl ctr=-19;KCNQ1 pot spec=-32;KCNQ2 pot conf=-20;Kir21 spec=-41
O=C1CCCN1CCCNc1nc2c(S(=O)(=O)c3ccccc3)nnn2c2ccc(Cl)cc12,i,.,.,.,
Cc1ccc(N2CCN(c3ncccc3[N+](=O)[O-])CC2)c(C)c1,i,.,.,.,
O=C1c2ccccc2C(O)N1Cc1ccco1 (centres undefined),i,2.2,.,.,
CC(C)CN(C(=O)COC(=O)Cc1n[nH]c(=O)c2ccccc12)C1CCS(=O)(=O)C1 (centres undefined),i,.,.,.,
CCOC(=O)Cc1csc(NC(=S)NC(=O)CC(C)C)n1,i,.,.,.,
Cc1ccccc1OCCNCC(C)O (centres undefined),i,.,.,.,
O=C(NC(=S)Nc1cccc(C(F)(F)F)c1)c1csnn1,i,18*,i,442%*,CHO-K1 Tl ctr=-18;KCNQ1 pot spec=-11;KCNQ2 pot conf=80*;Kir21 spec=-17;KCNQ2 W236L pot=i
COc1ccc(NC(=O)C(=O)NCC2CCCN2S(=O)(=O)c2cccs2)cc1 (centres undefined),i,.,.,.,
N#Cc1ccc(CSc2nnc(Cc3cccs3)n2Cc2ccco2)cc1,i,.,53%*,i,
SMILES,KCNQ2 inh,KCNQ2 enhance,Kir21 confirm,HEK293 ctr,others
O=C(CSc1nnnn1-c1cccc2c1CCCC2)N1CCCCC1,i,6.2*,70%*,i,CHO-K1 Tl ctr=69*;KCNQ1 pot spec=-20;KCNQ2 pot conf=-7;Kir21 spec=-66
Cc1cccc(C)c1NC(=O)N1CCC(C(=O)c2ccc(F)cc2)CC1,i,1.6,.,.,
Cc1ccc(S(=O)(=O)NCC(=O)N(CC(=O)NCC2CCCO2)Cc2ccccc2Cl)cc1 (centres undefined),i,.,.,.,
CCN(CC)CCN(C(=O)c1ccc2c(c1)CCCC2)c1nc2ccc(C)cc2s1,i,.,.,.,
CCCCN(CCCC)C(=S)N/N=C/c1c(C)[nH]n(-c2ccccc2)c1=O,i,6.7*,i,i,CHO-K1 Tl ctr=0.0*;KCNQ1 pot spec=-27;KCNQ2 pot conf=-30;Kir21 spec=-24
O=C(COc1c(F)c(F)c(C(F)(F)F)c(F)c1F)Nc1ccc(N2CCOCC2)c(Cl)c1,i,0.01,.,.,
OCC[C@H]1C[C@@H](O)[C@H](O)[C@]2(CCCCO2)O1,i,0.15,.,.,
COc1cc(C2SCC(=O)N2Cc2ccccc2)ccc1O (centres undefined),i,.,.,.,
CCCOc1ccc2c(c1)C(=NN=C(N)N)c1cc(OCCC)ccc1-2,i,.,.,.,
NS(=O)(=O)c1ccc(CCNC(=O)C2CCC(Cn3c(=S)[nH]c4ccccc4c3=O)CC2)cc1 (centres undefined),i,.,.,.,
O=C(NNC1=C(C(=O)C(F)(F)F)CCC1)c1ccc(Cl)cc1,i,7.8*,i,i,CHO-K1 Tl ctr=18*;KCNQ1 pot spec=-13;KCNQ2 pot conf=4.8*;Kir21 spec=-30;KCNQ2 W236L pot=i
COc1ccc(S(=O)(=O)N2CCc3ccccc32)cc1OC,i,0.13,52%*,i,
CC(=O)c1c(C)[nH]c(C(=O)N(C)CC(=O)Nc2ccc(Cl)c(C(F)(F)F)c2)c1C,i,0.14,.,.,
CCOc1ccc(Br)cc1C(=S)N1CCCC1,i,.,.,.,
COc1ccccc1NC(=S)NCCSc1ccc(Cl)cc1,i,.,.,.,
CCn1c(O)c(N=Nc2ccc(Cl)c(C(=O)O)c2)c2ccccc21,i,2.8,.,.,
CC1=CC(=O)C(C(C)C)=C/C1=C(\c1cc(C(C)C)c(OP(=O)(O)O)cc1C)c1ccccc1C(=O)O,i,1.8,.,.,
CCN(CC(=O)Nc1ccc(NC(C)=O)cc1)C(=O)/C=C/c1ccc2c(c1)OCO2,i,.,.,.,
O=C(NC(=S)Nc1ccccc1)c1cc(-c2ccccc2)nc2ccccc12,i,17*,i,131%*,CHO-K1 Tl ctr=-13;KCNQ1 pot spec=-21;KCNQ2 pot conf=1.7*;Kir21 spec=-34;KCNQ2 W236L pot=i
